MITF TRPM1 HTS: activators of MITF-driven TRPM1 promoter reporter, primary screen, cell-based, SK-MEL-5, luciferase, single point. SK-MEL-5 TRPM1-promoter luciferase, 24 h; % of positive control, neutral wells = 0. activation, % at 12.5 µM. 300,000 compounds, 0.75% hits. AID 588334, 2011;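 active = mean activation of at least 80% with every replicate also reaching 80%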;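 also: 0% = neutral control wells and 100% = parthenolide positive control wells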
HSF1 inhib: HSF1 inhibitors in luciferase reporter cells, primary screen, cell-based, NIH3T3, luminescence; NIH3T3-HGL HSE-luciferase, MG132-induced, luminescence 8 h; stronger effect = lower value; activity change, negative = inhibition, % at 7.5 µM (by protocol); 300,000 compounds, 0.77% hits;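 active = more than half of replicate wells show activity change below -50%, luminescence cut by over half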;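 also: luciferase reports HSF-1 transcriptional activity via heat shock element; 0% = median of DMSO wells and -100% = zero luminescence signal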
esBAF inh: Bmi1 luciferase reporter increase in mESCs, primary screen, esBAF inhibitor project, mouse ES cells, Bmi1 luciferase knock-in, single point; 24 h; 100% = twice the neutral-well signal; reporter increase, % at 12.5 µM; 350,000 compounds, 2% hits; AID 602393, 2012; in the data active = activation above about 40%;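 also: 0% = median of the plate's neutral control wells and 100% = double that signal; a rise in the Bmi1 reporter signal indicates esBAF inhibition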
Wnt act: Wnt/beta-catenin pathway activators, primary screen, cell-based, plate reader, single point; Wnt/beta-catenin reporter cell assay, activator; activation, % at 9.35 µM; 300,000 compounds, 1.2% hits; AID 743398, 2014; in the data active = activation above about 30%, passing the limit was not always enough;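 also: 0% = neutral control wells and 100% = positive control wells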
HSF1 activator: HSF-1 activators, primary screen, NIH3T3-HGL cells, MG132 stress, luminescence, single point. NIH3T3-HGL HSF-1 luciferase reporter, 8 h; 100% = twice DMSO control signal. 300,000 compounds, 1.7% hits. AID 504408, 2011. activation, % at 9 µM;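 active = mean replicate activation of at least 50% with a set share of replicates each reaching 50%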;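 also: 0% = median of the neutral control wells and 100% = twice that signal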
Starred values were filed as active, the others as inactive; ? = inconclusive; · = not tested or not shown. Sampled rows, rich in hits. Any-hit rate of the full collection: about 3.9%.

SMILES | MITF TRPM1 HTS | HSF1 inhib | esBAF inh | Wnt act | HSF1 activator
CC(C)CC#Cc1ccc2c(c1)O[C@@H](CN(C)C(=O)Nc1ccccc1)[C@@H](C)CN([C@H](C)CO)S2(=O)=O | · | · | -16 | · | ·
CC1CCN(Cc2cc(=O)oc3ccc(C(C)C)cc23)CC1 | 23 | -9 | -13 | 0 | 5
CCOC(=O)c1ccc2c(c1)NCc1cccc(OC)c1O2 | 45 | 17 | 58* | 24 | 13
COc1ccc(S(=O)(=O)Nc2ccc3c(c2)C(=O)N([C@@H](C)CO)C[C@@H](C)[C@H](CN(C)S(=O)(=O)c2cn(C)cn2)O3)cc1 | · | · | -1 | · | ·
CS(=O)(=O)c1ccc2nc(NC(=O)c3ccccc3Br)sc2c1 | · | 21 | 58* | 4 | 32
Nc1nonc1C(=O)N/N=C/c1ccc(Br)o1 | · | 0 | · | -1 | 12
CC(C)Cn1c(/C=C/c2ccccc2)nc2ccccc21 | 72 | 53 | · | 21 | 89*
O=C(C[C@H]1CC[C@@H](NC(=O)Nc2ccccc2)[C@H](CO)O1)NCc1ccccn1 | · | · | -4 | · | ·
C[C@@H]1CN([C@H](C)CO)C(=O)c2cc(NS(=O)(=O)c3ccc(Cl)cc3)ccc2O[C@@H](C)CCCCO[C@@H]1CN(C)C(=O)C1CCCCC1 | · | · | 5 | · | ·
COCC1CCN(C(=O)c2ccc3nc(Cc4cccc(Cl)c4)oc3c2)CC1 | · | · | 0 | -3 | ·
CC(C)(C)NC(=O)COC(=O)c1ccccc1Nc1ccc(SC(F)F)cc1 | 16 | 67 | · | · | 98*
CCc1sc(C(=O)Nc2ccc3c(c2)OCO3)cc1C | 124* | · | 51* | 43* | ·
O=C(Nc1nnc([C@H]2C[C@H](O)[C@@H](CO)O2)s1)Nc1ccccc1F | · | · | 38 | -2 | ·
Cc1cc(C)n2nc(SCc3nnc(SCc4ccccc4C)s3)nc2n1 | 8 | -8 | 83* | -2 | -10
COc1cccc(-c2nnc(-c3ccc(C(F)(F)F)cc3)o2)c1 | · | 17 | 55* | 22 | 26
COc1ccc(-c2c(C)nn3c(-c4ccccc4)cc(C)nc23)cc1 | · | 1 | -10 | 3 | -1
Cc1ccc(S(=O)(=O)Nc2ccc3c(c2)C(=O)N([C@@H](C)CO)C[C@H](C)[C@@H](CN(C)S(C)(=O)=O)O3)cc1 | · | · | 2 | · | ·
COc1ccc2nc(N3CCCC(C(=O)NCCc4ccc(OC)c(OC)c4)C3)sc2c1 (stereo unspecified) | 37 | 12 | 53* | 3 | 12
CC1CC(C)CN(C(=O)COC(=O)c2c[nH]c3ccccc23)C1 (stereo unspecified) | -20 | · | 7 | -1 | ·
CC1CCN(C(=O)COC(=O)c2c[nH]c3ccccc23)CC1 | 63 | · | 57* | 8 | ·
C[C@@H]1CCCCO[C@H](CN(C)C(=O)C2CCCCC2)[C@H](C)CN([C@H](C)CO)C(=O)c2cc(NC(=O)Cc3ccccc3)ccc2O1 | · | · | 11 | · | ·
Cc1cc(OCC(=O)N(C)Cc2ccccc2)ccc1Br | 37 | 6 | 43* | 17 | 7
Cn1cnc(S(=O)(=O)N2C[C@H](O)COC[C@H]3O[C@@H](CC(=O)NCc4ccc(F)cc4)CC[C@@H]32)c1 | · | · | -4 | · | ·
Cc1cccc(NC(=O)CSc2ncnc3sc(C)c(C)c23)n1 | 1 | -3 | 0 | 3 | 11
COc1ccc2oc(=N)c(C(=O)Nc3cccc(C)c3C)cc2c1 | 70 | 2 | 80* | -4 | -3
SMILES | MITF TRPM1 HTS | HSF1 inhib | esBAF inh | Wnt act | HSF1 activator
COc1ccc(-c2csc(-n3ncc(C(=O)O)c3C(F)(F)F)n2)cc1 | 42 | -1 | ? | 9 | 5
O=C(NCCN1CCCC1)[C@@H]1[C@@H](CO)[C@@H]2Cn3c(cccc3=O)[C@@H]2N1C(=O)c1ccccc1 | · | · | 1 | · | ·
Cc1ccc(N/N=C2\CS(=O)(=O)N(C)c3ccsc32)cc1 | 9 | 73 | 59* | 8 | 88*
CCCC(=O)Nc1ccc2c(c1)OC[C@H](C)N(Cc1ccccc1F)C[C@@H](C)[C@@H](OC)CN(C)C2=O | · | · | -4 | · | ·
O=C(NCCn1cccn1)C1CCC(=O)N(CCc2cccc(F)c2)C1 (stereo unspecified) | -10 | 18 | 3 | 2 | 51*
NC(=S)c1ccc(OCCCc2ccccc2)cc1 | · | · | 71* | 37* | ·
O=C(Nc1ccccc1)c1cn(CCBr)cn1 | · | 21 | 4 | 50* | 20
CCc1ccc(C(=O)COC(=O)c2ccccc2OC)cc1 | 87* | 39 | · | 50* | 49
O=C(COc1ccc(C(=O)c2ccccc2)cc1)NC1CCCCC1 | 10 | 1 | · | -3 | 1
CCOC(=O)/C(=N/Nc1ccc(Cl)cc1)Sc1nnnn1-c1ccc(C)cc1 | -5 | 55 | · | -3 | 74*
CCOC(=O)CC(=O)CSCC(=O)Nc1ccc(C)cc1 | -5 | 40 | · | · | 86*
CCN1[C@@H]2Cn3c(ccc(-c4ccccc4F)c3=O)[C@H]1[C@@H](C(=O)NCc1ccccc1)[C@@H]2CO | · | · | -2 | · | ·
CC(C)(C)c1ccc(-c2nnc(NC(=O)c3ccccc3)s2)cc1 | 57 | 14 | 49* | · | 33
COC(=O)C[C@@H]1CC[C@@H]2[C@@H](COc3ccc(NC(=O)c4cc(C)on4)cc3C(=O)N2C)O1 | · | · | 4 | · | ·
Cc1cc(S(=O)(=O)N2CCCC2)ccc1OCC(=O)NCc1ccccc1 | 10 | -77* | · | -1 | -83
COc1ccc(CN(CC2CCC(C(=O)O)CC2)C(=S)Nc2ccc(C)c(Cl)c2)cc1 (stereo unspecified) | 14 | -17 | 8 | -1 | -14
c1cnc2c(OCc3cn4cccnc4n3)cccc2c1 | 2 | · | 12 | 0 | ·
COc1ccc(Cc2c(-c3ccc(C)cc3)nc3ccc(Cl)cn23)c(C)c1 | · | · | 65* | 13 | ·
CCC(=O)N(C)C[C@H]1Oc2ncc(-c3ccc(C#N)cc3)cc2C(=O)N([C@H](C)CO)C[C@@H]1C | · | · | 0 | · | ·
COc1ccc(/C=C/C(=O)Nc2cccnc2Cl)cc1 | 97* | 14 | ? | 43* | 18
Cc1cc([N+](=O)[O-])ccc1NC(=O)c1csc(C)c1C | 124* | 24 | · | 22 | 53*
COc1ccc(C2Nc3ccccc3C(=O)N2NS(=O)(=O)c2ccc(C)cc2)cc1 (stereo unspecified) | 21 | 47 | · | 0 | 57*
Clc1ccc(-c2nnc(SCc3ccon3)o2)c(Cl)c1 | 38 | 20 | 1 | · | 58*
Cc1noc(C)c1NC(=O)N(C)C[C@H]1OCCCC[C@H](C)Oc2ccc(NC(=O)NC(C)C)cc2C(=O)N([C@H](C)CO)C[C@@H]1C | · | · | -10 | · | ·
Cc1ccc(-c2cc(C(F)(F)F)c(C#N)c(SCC(=O)O)n2)cc1 | -20 | 35 | · | -1 | 58*
